The record followed here is PubChem BioAssay AID743093 (The Scripps Research Institute Molecular Screening Center, 2013).

The whole screen tested about 150,000 compounds, of which about 100 (0.067%) were called active. This is one part of a sample in which actives are shown more often than they occur.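 How the source made its calls: active means inhibition above the mean plus 3 SD of compounds within the control limits, set per campaign (cut at about 38% in these data); inactive means the rest.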

The nature of this assay: reduced ATP in mature Plasmodium gametocytes – ATP luminescence, HTS, primary screen (AID 743093).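 Further: 0% = DMSO wells and 100% = medium only without gametocytes.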 The settings on record: P. falciparum stage V gametocytes, 24 h, at 10.9 µM, active compounds read high.
For orientation: inhibition means the relative decrease from the control value, in per cent. As to `COC(=O)CN1C(=O)[C@H]2[C@@H](C3CC3)N3C(=O)CN(Cc4ccc(-c5ccccc5)cc4)C(=O)[C@@]3(Cc3ccccc3)[C@H]2C1=O`, the inhibition was -19.5% (inactive).

With `Nc1nnnn1/N=C/c1cc([N+](=O)[O-])ccc1O`, the inhibition is -1.33% (inactive).

As to `COc1ccccc1C(=O)Nc1ccc(Nc2ccccc2)cc1`, the inhibition was -11.9% (inactive).

Consider `COc1ccccc1-n1c(SCC(=O)O)nc2sc3c(c2c1=O)CCC3`, for which the inhibition was -0.96% (inactive).

Regarding `CCOC(=O)c1sc(/N=C/C2=C(O)CC(C)(C)CC2=O)c(C(=O)OCC)c1C`, the inhibition was 22.4% (inactive).

In the case of `CCCNC(=O)CSc1nc(Cc2ccccc2)nc2ccccc12`, the inhibition is -0.29% (inactive).

On to `CCC1=NN2C(=N)/C(=C/c3cc(C)n(-c4ccccc4)c3C)C(=O)N=C2S1`, for which the inhibition was 20.8% (inactive).

On to `Cn1c(Nc2cccc(Cl)c2)nc2ccccc21`, for which the inhibition is -9.18% (inactive).

In the case of `Cc1ccc(S(=O)(=O)N2CCN(c3ccccc3)CC2)cc1C`, the inhibition was 0.96% (inactive).

`OC(CNC1CCCC1)COc1ccc(F)cc1` (configuration not stated): the inhibition was -4.99% (inactive).

On to `Cc1cc(N2CCN(c3ccccc3)CC2)nc(N2CCOCC2)n1`, for which the inhibition is -32.2% (inactive).

With `Cc1ccc(S(=O)(=O)Nc2nc(C)cc(N/N=C/c3ccc(O)cc3)n2)cc1`, the inhibition was 42.5% (active).

For the molecule `O=C(CN1CCN(c2ccc(F)cc2)CC1)Nc1ccccc1`, the inhibition is -14.6% (inactive).

On to `Cc1cc(C)n(-c2ccc(Cl)c(C(=O)O)n2)n1`, for which the inhibition is 8.49% (inactive).

For the molecule `NC1=NC(c2ccc([N+](=O)[O-])cc2)N(c2ccc(F)cc2)C(N)=N1` (configuration not stated), the inhibition is 9.95% (inactive).

For `Cc1cccc(C)c1OCCN1CCOCC1`, the inhibition was -12.2% (inactive).

For the molecule `CC1CCC(CN2CCN=C2N(C)C)CC1` (configuration not stated), the inhibition was -5.33% (inactive).

With `N=c1n(CCc2ccccc2)c2ccccc2n1Cc1ccccc1F`, the inhibition was 59.9% (active).

Turning to `COc1ccccc1C(=O)Nn1cnnc1`, the inhibition was -1.75% (inactive).

For `Cn1cc(CN2CCC(C(O)CCc3ccccc3)CC2)c(-c2ccccc2F)n1` (configuration not stated), the inhibition was 9.2% (inactive).

With `CC(C)NC(=O)/C(C#N)=C\c1ccc(N(C)C)c(Br)c1`, the inhibition was 7.74% (inactive).

As to `CCCn1c(C2CCCN2c2nc(-c3ccc(C)cc3)cs2)nc2cc(Cl)c(N3CCCCC3)cc21` (configuration not stated), the inhibition was 10.4% (inactive).

Turning to `O=C(CCl)N(Cc1cccc([N+](=O)[O-])c1)c1cccc(Cl)c1`, the inhibition was -7.41% (inactive).

Take `CC(C)(C)NC(=O)/C(=C/c1cccnc1)NC(=O)c1ccco1`: the inhibition is -3.01% (inactive).

For the molecule `COc1ccc(CCNC(=O)Cc2ccc(C)cc2)cc1OC`, the inhibition was -9.83% (inactive).

For the molecule `CCOc1cc(/C=N/Nc2cc(C)nc3ccc(C)cc23)ccc1O`, the inhibition is 10.4% (inactive).

Consider `CCOc1ccc(-n2c(SCC(N)=O)nnc2-c2ccco2)cc1`, for which the inhibition was -6.2% (inactive).

With `C[C@@H]1NC(=O)[C@@]2(C)[C@@H](c3ccccc3)[C@H]3COc4ccccc4[C@@H]3N2C1=O`, the inhibition is -7.28% (inactive).

In the case of `N#CCSc1nc(-c2ccccc2)nc2ccc(F)cc12`, the inhibition is -8.79% (inactive).

As to `O=C(CCc1ccccc1)Nc1ncc([N+](=O)[O-])s1`, the inhibition is -11.7% (inactive).

For `O=C(Nc1cccc(S(=O)(=O)NC2=NCCC2)c1)C1CCCCC1`, the inhibition is -1.09% (inactive).

With `COc1ccc(-c2sc3ccc(OC)cc3c2C#Cc2ccccn2)cc1`, the inhibition was 11.6% (inactive).

Consider `COc1cc(OC)cc(-c2sc3ccc(OC)cc3c2-c2ccc3cc[nH]c3c2)c1`, for which the inhibition is 5.06% (inactive).

For `N#C/C(=C\c1ccc(-c2cccc([N+](=O)[O-])c2)o1)C(=O)NCCN1CCOCC1`, the inhibition is -28.5% (inactive).

For `Cc1cc2nc3n(c2cc1C)CC1CC(C(=O)NCCC(C)C)N(C)C31` (configuration not stated), the inhibition is 6.88% (inactive).

With `Cn1c(=O)c2c(-c3cccc(Br)c3)c(C#N)c(N)nc2n(C)c1=O`, the inhibition was -18.2% (inactive).

As to `CCOc1ccc2ccccc2c1/C=N/NC(=O)c1c(C)cc(C)[nH]c1=O`, the inhibition is 23.8% (inactive).

`O=C(Cc1ccc(Br)cc1)NCCc1ccccc1`: the inhibition is 15.4% (inactive).

For `COc1ccc(NC(=O)C2C3CCC(O3)C2C(=O)O)cc1OC` (configuration not stated), the inhibition was 7.46% (inactive).

Consider `COc1ccc(NC(=O)c2cc(-c3ccc(C)cc3)on2)cc1`, for which the inhibition is -2.96% (inactive).

For the molecule `O=[N+]([O-])c1ccccc1/C=C/CN1CCCC(CO)C1` (configuration not stated), the inhibition is -16.5% (inactive).

As for `CC(=O)c1ccc(N2Cc3ccccc3C2)cc1`, the inhibition was 9.41% (inactive).

As for `O=C(N[C@@H]1C/C=C\C[C@@H](CC(=O)N(CCO)Cc2ccccc2)C(=O)N[C@H](Cc2ccccc2)COC1=O)OCC1c2ccccc2-c2ccccc21`, the inhibition is -0.76% (inactive).

Consider `CC(C)c1cc(CN2CCOCC2)cc(C(C)C)c1O`, for which the inhibition is -5.85% (inactive).

In the case of `CN(C)CCCNC(=S)N1CCC(c2nc3ccccc3[nH]2)CC1`, the inhibition was -17.4% (inactive).

Consider `Cc1cccc(NC(=O)CCN2CC(C)CC(C)C2)c1` (configuration not stated), for which the inhibition was -2.59% (inactive).

On to `COc1ccc(CNC(=O)C2CCCC2)cc1`, for which the inhibition was -3.19% (inactive).

In the case of `CC(=O)C(C)n1cnc2scc(-c3ccc(C)cc3)c2c1=O` (configuration not stated), the inhibition was 13.9% (inactive).

Turning to `CNC1(c2nnnn2-c2c(C)cccc2C)CCOC(C)(C)C1` (configuration not stated), the inhibition is 5.71% (inactive).

Turning to `COc1ccc(C(C(=O)NC(C)(C)C)N(C(=O)Cn2nnc3ccccc32)c2ccc(C(C)=O)cc2)cc1O` (configuration not stated), the inhibition is 8.85% (inactive).

`O=C(O)c1ccccc1C(=O)Nc1nc(-c2ccccc2)cs1`: the inhibition was 3.62% (inactive).

Take `Cc1cc(N/N=C\c2ccc(Br)cc2)nc(-n2nc(C)cc2C)n1`: the inhibition was -0.66% (inactive).

`COc1cc(OC)c(C(=S)N2CCCC2)cc1OC`: the inhibition was -6.55% (inactive).

As for `CC1CN(c2nc(Nc3ccccc3)nc(N)c2[N+](=O)[O-])CC(C)O1` (configuration not stated), the inhibition was -1.38% (inactive).

For the molecule `Cc1ccccc1NC(=O)N1CCCC1C(=O)NCc1ccccc1` (configuration not stated), the inhibition was 1.78% (inactive).

As for `O=C(O)c1ccccc1NC(=O)c1ccccc1-c1ccccc1C(=O)O`, the inhibition is -11.4% (inactive).

On to `O=C(C1CCC1)N1CCN(c2ccccc2)CC1`, for which the inhibition is 10.5% (inactive).

Take `C/C(Cc1ccccc1)=N\NC(=O)CNC(=O)c1ccc2c(c1)OCCO2`: the inhibition is -4.02% (inactive).

As to `Cc1cc(F)ccc1NC(=O)C(C)n1c2ccccc2c2nc(=O)cc(C)n21` (configuration not stated), the inhibition was -11.9% (inactive).

In the case of `O=C(CC(c1ccccc1)c1cc(Cl)ccc1O)NCCN1CCOCC1` (configuration not stated), the inhibition is -8.49% (inactive).

Take `CCOC(=O)[C@H]1[C@H]2COc3ccccc3[C@@H]2N2C(=O)CN(Cc3ccccc3)C(=O)[C@@]12C`: the inhibition is -1.62% (inactive).

With `CC(=O)Nc1ccc(NC(=O)CSc2nnnn2-c2ccccc2F)cc1`, the inhibition was -3.76% (inactive).

In the case of `Cc1ccc(S(=O)(=O)N2CCN(C)CC2)cc1`, the inhibition is -1.33% (inactive).

In the case of `CCN1C(=S)N[C@@H](CCc2ccccc2)[C@H](C(=O)OC)[C@H]1C`, the inhibition was 12.5% (inactive).

As for `CSc1ccc(S(=O)(=O)N2CCC(C(=O)NCCc3ccccc3)CC2)cc1`, the inhibition is -3.09% (inactive).

Regarding `Cc1c(NC(=O)CSCc2ccccc2)cccc1C(=O)O`, the inhibition was 19% (inactive).

As to `CCSCc1nc(N)nc(NCCc2ccccc2)n1`, the inhibition is -2.31% (inactive).

With `O=C(c1ccco1)N1CCN(CCOc2ccccc2)CC1`, the inhibition is -1.67% (inactive).

With `COc1cc(OC)cc(-c2c(-c3cccs3)c3cc(-c4ccc(OC)nc4)ccc3n2C)c1`, the inhibition was -3.15% (inactive).

With `COc1ccc(C)cc1NC(=O)CNCc1cccs1`, the inhibition is 7.68% (inactive).

Take `CCn1c(SCC(=O)N/N=C/c2ccncc2)nc2ccccc21`: the inhibition is -15.2% (inactive).

With `CCOc1cc(C)ccc1OCc1nnc(SCC(=O)Nc2cccc(C(=O)O)c2)n1-c1ccccc1`, the inhibition is 15.6% (inactive).

Turning to `COc1ccccc1OCCCCCCN1CCN(C)CC1`, the inhibition is 14.7% (inactive).

Consider `O=C1NC[C@@H](c2ccccc2)OC(=O)[C@H](Cc2ccc(F)cc2)CC/C=C/C[C@H]1CC(=O)N(CCO)Cc1ccccc1`, for which the inhibition is 4.53% (inactive).

`O=C(c1ccc(F)cc1)n1cc(C(=S)N2CCOCC2)c2ccccc21`: the inhibition is 0.53% (inactive).

For the molecule `CC(=O)NS(=O)(=O)c1ccc(N/C(N)=N/c2nc(C)cc(C)n2)cc1`, the inhibition is 11.7% (inactive).

`CCOC(=O)C1(Cc2ccccc2C)CCCN(S(C)(=O)=O)C1` (configuration not stated): the inhibition was -3.76% (inactive).

In the case of `Cc1noc(C)c1NC(=O)Nc1cccc2c1O[C@H](CN(C)S(=O)(=O)c1c(C)noc1C)[C@@H](C)CN([C@H](C)CO)C2=O`, the inhibition was -15.7% (inactive).

Take `FC(F)(F)c1ccc2c3n(nc2c1)CCN=C3c1ccc(Cl)cc1`: the inhibition was 6.57% (inactive).

For the molecule `CCN(CC)S(=O)(=O)c1ccc(NC(=O)c2cnc(C)cn2)cc1`, the inhibition is -1.77% (inactive).

As to `Cc1cc(C)n(-c2nc(O)cc(=O)[nH]2)n1`, the inhibition was 9.58% (inactive).

Regarding `COc1ccc(OCC(O)CN(C)C(=O)C(C)Oc2ccccc2)cc1` (configuration not stated), the inhibition was -38.3% (inactive).

Regarding `O=C(c1ccco1)N1CCN(c2cccc(Cl)c2)CC1`, the inhibition is 4.74% (inactive).

As to `Cc1cccc(C(=O)N2CCC(c3nc4ccccc4s3)CC2)c1`, the inhibition is 13% (inactive).

Turning to `COc1ccc(C(=O)NC2=NCCS2)c(OC)c1`, the inhibition was -24.6% (inactive).

Turning to `Cc1nnc(C)c2c(C)n(N)c(C)c12`, the inhibition was -1.23% (inactive).

Regarding `CCOc1cc(/C=C2\C(=N)N3N=C(C)SC3=NC2=O)ccc1OCCOc1ccccc1`, the inhibition was -11.6% (inactive).
